# Screening results (PubChem BioAssay)
# FLuc inh: blocks purified firefly luciferase enzyme activity | purified P. pyralis luciferase, luminescence, biochemical | Potency, µM (titrated, usually from 115 µM), most hits filed as inhibitors | 76,000 tested, 2.5% active | AID 1347043; also: nearly all actives have a fitted effect of over 65% in size
#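 Purified P. pyralis luciferase (10nM final) in 50mM Tris acetate pH 7.5, 10mM Mg acetate, 0.01% Tween-20, 0.05% BSA with 10uM D-luciferin and 10uM ATP. Compounds titrated qHTS. Luminescence imaged on CCD.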
# HEK293 tox: cytotoxic compounds in HEK 293 cells; HEK 293 viability, ATP luminescence (CellTiter-Glo), 48-72 h; 94,000 tested, 6.6% active; Potency, µM (highest dose often 115 µM), for the others: top-dose activity change, negative = cytotoxicity, hits mostly inhibitors; also: nearly all actives have a fitted effect of over 60% in size
#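 CellTiter-Glo luminescence (cellular ATP) was read after 48 or 72 hr of compound exposure at 37 degree Celsius. Cells were HEK 293 plated at 250 cells/well.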
# 3T3 cytotox: NIH 3T3 cell cytotoxicity | NIH 3T3 viability, CellTiter-Glo ATP luminescence, 48-72 h | 94,000 tested, 4.3% active | Potency, µM (highest dose often 96.7 µM), inactives show top-dose activity change, negative = cytotoxicity, actives largely listed as inhibitors; also: nearly all actives have a fitted effect of over 55% in size
#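 ATP-dependent luminescence (CellTiter-Glo) served as the viability signal for NIH 3T3 cells treated with compound for 48 or 72 hr at 37 °C.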
# SNCA viab count: cell viability loss counter-screen; 150,000 tested, 0.12% active; HEK-293-SNCA-luc viability, GF-AFC fluorescence, 24 h; AID 1671193; Potency, µM (highest dose often 57.1 µM), inactives show at the highest dose activity change, negative = cytotoxicity, actives largely listed as cytotoxic;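 also: 0% = DMSO-treated cells and -100% = medium-only wells without cells; nearly all actives have a fitted effect of over 30% in size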
#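 HEK-293-SNCA-luc cells (1500/well) plated 24 h, then exposed 24 h to a dilution series; GF-AFC added 30 min at 37C, fluorescence 405/540 nm; normalised to medium-only and DMSO wells, Hill fit.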
# SNCA expr inh: reduces expression of the alpha-synuclein gene | 140,000 tested, 0.17% active | HEK-293 SNCA-luciferase knock-in, luminescence, 24 h | Potency, µM (doses to about 57.2 µM), for inactives: at the highest dose activity change, negative = inhibition, usual class: inhibitors;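 also: plate controls were DMSO cells for no effect and cell-free wells for full effect; nearly all actives have a fitted effect of over 45% in size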
# hNpr1 antagonist: blocks ANP-stimulated signaling of human Npr1 receptor. HEK293 hNpr1 GloSensor cGMP, ANP-stimulated luminescence. P16066. Potency, µM (titrated, usually from 46.3 µM), for the others: at the highest dose activity change, negative = inhibition, most hits filed as inhibitors. 76,000 tested, 1.6% active; calls by dose curve; also: nearly all actives have a fitted effect of over 60% in size
# Target sequence (P16066 whole entry, looked up): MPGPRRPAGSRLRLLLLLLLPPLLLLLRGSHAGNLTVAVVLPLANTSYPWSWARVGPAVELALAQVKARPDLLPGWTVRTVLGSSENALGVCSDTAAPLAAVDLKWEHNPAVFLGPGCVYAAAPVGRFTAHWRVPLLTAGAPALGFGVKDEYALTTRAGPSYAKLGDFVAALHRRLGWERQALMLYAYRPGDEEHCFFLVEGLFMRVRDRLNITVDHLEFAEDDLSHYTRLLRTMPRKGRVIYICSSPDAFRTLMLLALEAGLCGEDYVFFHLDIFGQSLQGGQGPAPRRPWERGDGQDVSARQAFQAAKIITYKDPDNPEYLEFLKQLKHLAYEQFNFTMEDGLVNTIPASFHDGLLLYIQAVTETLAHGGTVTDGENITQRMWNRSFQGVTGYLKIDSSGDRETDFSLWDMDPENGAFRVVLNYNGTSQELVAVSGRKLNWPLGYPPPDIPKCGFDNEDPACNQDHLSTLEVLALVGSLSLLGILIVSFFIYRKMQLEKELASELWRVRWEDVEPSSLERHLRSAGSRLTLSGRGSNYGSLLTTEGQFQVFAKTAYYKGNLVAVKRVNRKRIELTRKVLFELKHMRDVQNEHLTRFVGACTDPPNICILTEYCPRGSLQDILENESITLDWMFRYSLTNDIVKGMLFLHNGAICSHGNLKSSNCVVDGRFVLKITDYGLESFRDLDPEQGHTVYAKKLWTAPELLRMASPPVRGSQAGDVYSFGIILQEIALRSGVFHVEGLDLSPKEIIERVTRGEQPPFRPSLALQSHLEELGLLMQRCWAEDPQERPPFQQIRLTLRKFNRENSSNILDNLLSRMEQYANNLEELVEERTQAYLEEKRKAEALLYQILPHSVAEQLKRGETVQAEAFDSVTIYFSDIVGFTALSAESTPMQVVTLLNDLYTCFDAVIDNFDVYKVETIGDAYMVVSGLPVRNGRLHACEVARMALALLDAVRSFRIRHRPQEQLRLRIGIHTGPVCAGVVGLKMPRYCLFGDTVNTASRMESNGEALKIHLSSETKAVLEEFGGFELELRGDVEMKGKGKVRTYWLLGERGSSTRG
#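 HEK293 cells stably expressing human Npr1 and cGMP GloSensor pGS-40F, loaded 2 h with 2% GloSensor reagent, given compound 30 min at room temperature. Luminescence read before and 20 min after 0.1 nM hNppA.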
# Starred values were filed as active, the others as inactive; i = inactive; u = inconclusive; x = not tested or not shown; [ ] = dose if it differs, or a comment. Compounds with a hit are over-represented: about 7.4% of the library has one in this group of screens. Unless noted, calls follow the shape of the dose curve; as a rule, active = well fitted curve in the direction sought with a large enough effect; inconclusive = small, poorly fitted or top-dose-only effect, or another doubt; inactive = no such curve, though single readings can be large; an effect the other way counts as inactive or inconclusive. Unless noted, % is scaled to controls: 0 for no effect and ±100 for the full control effect; potency is read from the fitted curve at half-maximal effect.
SMILES,FLuc inh,HEK293 tox,3T3 cytotox,SNCA viab count,SNCA expr inh,hNpr1 antagonist
O=C1C(Oc2ccc(F)cc2)C2(CCCCC2)N1Cc1ccc(F)cc1 (stereo unspecified),x,40µM*,25µM*,u,-23%,x
CC[C@@H](C)Nc1cc(C(=O)NC2CC3CC[C@@H](C2)N3c2ccc(C(=O)C3CC3)cn2)c(C)cc1C(N)=O (stereo partly specified),x,x,x,5%,x,x
CC(=O)NC1(C)CCN(Cc2cccc(Nc3cccc(Cl)c3)c2)C1 (stereo unspecified),u,71µM*,45µM*,-16%[87.6 µM],80%[87.6 µM],u
O=C(NCC1CCCCC1)C1CCCCN1Cc1ccc(-c2ccsc2)cc1 (stereo unspecified),x,u,u,-19%,u,x
COc1ccccc1Nc1ccnc(N2CCC(C(=O)NCCSC)CC2)n1,x,u,40µM*,-14%,-10%,x
Cc1noc2c(NCc3cccnc3)cc(-c3cccc(C(F)(F)F)c3)nc12,i,100µM*,79µM*,-14%[87.6 µM],-24%[87.6 µM],-5%[70.6 µM]
Cn1cccc1C(=O)N1CCO[C@@H](COc2ccccn2)[C@@H]1c1ccccc1,x,u,u,12%,-19%,x
Cc1noc(-c2ccc(OC3CN(C(=O)CC4CCCC4)C3)cc2)n1,i,32µM*,u,-1%,-8%,u
COCCN1Cc2nc(Nc3ccc(F)c(Cl)c3)ccc2OCC1=O,i,100µM*,u,-5%[87.6 µM],-6%[87.6 µM],-2%[70.6 µM]
O=C(c1ccccc1OCC1CCCN(Cc2ccc(F)cc2)C1)N1CCCCC1 (stereo unspecified),i,u,-28%,3%,-16%,-12%
Cc1nc(-c2ccccc2)n(CC(=O)Nc2ccc(F)c(Cl)c2)c(=O)c1CCO,i,40µM*,u,-15%,-27%,-27%
COc1ccc(-c2ccccc2C(=O)NCCc2ccccc2)nn1,x,-28%,-22%,x,x,x
COc1ccccc1Cn1c(=O)c(C(=O)N2CCN(C(C)=O)CC2)nc2cccnc21,x,i,3%,-1%,11%,x
Cc1nn(-c2ccccn2)c(C)c1[C@@H]1C=C[C@@H](NC(=O)CSCC(=O)O)C1,i,0%[172 µM],u,7%[87.6 µM],13%[87.6 µM],2%[70.6 µM]
CCOc1cc(C(=O)NC2CCN(c3cc(-c4ccc(OC)cc4)[nH]n3)C2)cc(OCC)c1OCC (stereo unspecified),i,40µM*,22µM*,-28%,2%,3%
O=C(c1ccc(Br)o1)N1CCCN(c2cc(-c3ccc(Cl)cc3)[nH]n2)CC1,i,u,40µM*,4%,-16%,u
CCc1nc2c(c(-c3ccc(OC)cc3)n1)CCN(Cc1cc(C)on1)CC2,x,4%,20µM*,0%,-7%,x
COc1ccc(CN2C=C(C(=O)OCc3noc(-c4cccc(F)c4)n3)C(C)=NS2(=O)=O)cc1,i,-26%,-43%,-7%,-8%,0%
Cn1ncc2c(C(=O)NCc3ccc(F)cc3)cc(-c3cccnc3)nc21,x,u,u,-9%,-21%,x
COc1cccc(-c2noc(COC(=O)C3=CN(C)S(=O)(=O)N=C3C)n2)c1,u,u,u,3%,-12%,13µM*
N#Cc1cccc(CN2C[C@@H](CO)[C@H](NC(=O)c3ccccc3)C2)c1,i,u,5µM*,-21%,-24%,-2%
OC1(CN2CCCCC2)CCN(Cc2cnn(-c3cccc(F)c3)c2)C1 (stereo unspecified),i,u,u,-3%,6%,-3%
COCCN1CCN(C[C@@H]2C=C(C)[C@H](Cc3nnc(-c4ccc(OC)cc4)o3)C[C@H]2C(C)C)CC1,i,40µM*,40µM*,u,u,0%
COc1ccc(CCC(=O)N2CCC3(CC2)CC(CC(=O)N2CCOCC2)CCO3)cc1 (stereo unspecified),x,i,-11%,-12%,16%,x
O=C(NCc1ccc(Cl)cc1)c1cc(-c2ccc(Cl)cc2Cl)c2nncn2n1,x,u,35µM*,-12%[12.5 µM],-1%,x
SMILES,FLuc inh,HEK293 tox,3T3 cytotox,SNCA viab count,SNCA expr inh,hNpr1 antagonist
O=C(O)c1ccc([S+](=O)([O-])N2CC(COc3ccccc3)C3(CN(c4ccccc4)C3)C2)cc1 (stereo unspecified),i,-32%,32µM*,8%,-22%,-14%
O=C(NC1CCCN(c2cc(-c3ccccc3)[nH]n2)C1)c1ccc(Br)cc1 (stereo unspecified),i,22µM*,32µM*,-18%,14%,-5%
Cc1ccc(-c2cn3c(n2)sc2cc(C(=O)NCCCN4CCCCC4)ccc23)cc1,x,x,x,25µM*,u,x
COc1ccc(-c2cnc3n[nH]c(-c4ccccc4C)c3n2)cn1,i,32µM*,u,-15%[87.6 µM],u,-9%[70.6 µM]
Cc1ccccc1C(=O)NC1CCN(c2nccc(Nc3ccccc3F)n2)CC1,x,20µM*,u,u,41%,x
CNC(=O)C1CCN(Cc2ccccc2-c2cccnc2)CC1,x,i,3%[138 µM],1%[87.6 µM],3%[87.6 µM],x
COc1ccc(-c2cc(N3CCCC(NC(=O)c4ccc(C)c(F)c4)C3)n[nH]2)cc1 (stereo unspecified),i,u,u,-14%,0%,-18%
CNC(=O)c1cn2cc(-c3ccccc3)sc2n1,x,u,u,-3%,-21%,x
Cc1cccc(OCC(=O)c2ccc3c(c2)N(C(C)C(=O)N2CCCC2)C(=O)CO3)c1C (stereo unspecified),u,45µM*,-30%,-22%,-5%,0%
O=C(C1CCCC1)N1CCCCC12Cc1ccccc1NC2=O (stereo unspecified),i,-17%[172 µM],-8%[138 µM],-3%[87.6 µM],6%[87.6 µM],0%[70.6 µM]
O=C1Nc2ccccc2CC12CCN(Cc1ccc(Cl)cc1)CC2,x,89µM*,u,-15%,19%,x
COc1ncccc1-c1cc(C(=O)N2CCCC(OC)C2)c2c(c1)ncn2C (stereo unspecified),i,-20%[172 µM],89µM*,-10%[87.6 µM],70%[87.6 µM],3%[70.6 µM]
O=C(NCc1ccco1)c1ccc(-c2ccc(N3CCCCCC3)nc2)cc1,u,40µM*,u,-10%,8%,-20%
O=C(C1CCCN1C(=O)c1cccc(Cl)c1)N1CCC(c2nc3ccncc3[nH]2)C1 (stereo unspecified),x,i,4%,3%,6%,x
Cc1ccc(Nc2ccnc(N3CCCC3C(=O)N3CCC(c4ccccc4)CC3)n2)cc1 (stereo unspecified),x,32µM*,32µM*,0%[12.5 µM],u,x
